What all share (assay): NCI-60 one-dose screen, 48 h (100 = growth as untreated, 0 = no growth, -100 = all killed)
Test [1] has as its system SK-MEL-2 melanoma. The conditions noted are these: 10 µM unless noted.
Test [2] has as its system EKVX NSCLC. As to conditions: 10 µM unless noted.
Test [3] deals with SN12C renal. The conditions noted are these: 10 µM unless noted.
Test [4] relates to UO-31 renal. As to conditions: 10 µM unless noted.
Test [5] concerns TK-10 renal. The conditions noted are these: 10 µM unless noted.
Test [6] has as its system CAKI-1 renal. The conditions noted are these: 10 µM unless noted.
Test [7] concerns A498 renal. As to conditions: 10 µM.
The subject of test [8] is HL-60(TB) leukemia. As to conditions: 10 µM unless noted.
Test [9] deals with CCRF-CEM leukemia. As to conditions: 10 µM unless noted.
In test [10] the test system is ACHN renal. As to conditions: 10 µM unless noted.

About 83,000 compounds went through this panel and 20% of them were active in at least one assay; those are over-represented in the sample as a whole.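 Percent growth is the endpoint: 0 to 100 indicates growth inhibition (40 means 60% inhibition), 0 means no net growth, and negative values indicate cell death.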 A number with no mark means an inactive call. Activity calls are given as the source filed them. The calls were made as follows: active = growth percent below 10; inactive = the rest.

As to `O=C(CC1(O)C(=O)Nc2ccc(Br)cc21)c1ccc(C(=O)NCC2CCC3(CC2)OOC2(CCCCC2)OO3)cc1` (stereo not drawn), the growth in test [1] is 23.3%; in [2] it was -36.4% (active); in [3], 59.1%; in [4], -82.4% (active); in test [5], 72.5%; in test [6], 0.714% (active). Besides, the results for the growth in [7], in test [8] and in test [9] were 84.7%, -39.2% (active) and -34.4% (active), respectively.
For the compound `COc1cc(C=Nc2cccc(Br)c2)ccc1N(CCCl)CCCl`, the growth was 91.2% in test [1]; 120% in test [2]; 84.5% in [3]; 69.1% in [4]; 92.9% in test [5]; 5.9% (active) in [6]. For the same compound, the growth in test [7] is 120%; in test [8], 71.2%; in [9], 63.5%.
As to `N#CCCNc1ccccc1`, the growth in test [1] was 112%; in test [2] it was 98%; in test [3], 111%; in [4], 93.6%; in [5], 115%; in [10], 101%. Moreover, the growth was -10.8% (active) in test [8] and 80.6% in test [9].
For the compound `O=[N+]([O-])/C=C\c1ccc(Cl)c(Cl)c1`, the growth in test [1] is 84%; in [2], 91.8%; in [3] it was 77.5%; in test [4] it was 35.4%; in test [5], 82.7%; in test [10], 78.4%. The growth in test [8] is 34.6%.
`COc1ccc(/C=C\c2cc(OC)c(OC)c(OC)c2)cc1NC(=O)/C=C/c1ccc(OC)c(OC)c1`: the growth in [1] was 66.9%; in test [2], 55.1%; in test [3], 43.5%; in [4], 41.6%; in [5], 91%; in test [6], 42.3%. Moreover, the values for the growth in test [7], in test [8] and in [9] were -1.67% (active), -24.9% (active) and 12.1%, respectively.
`O=C(CC1(O)C(=O)N(Cc2ccccc2)c2ccc(Cl)cc21)c1ccc(C(=O)NCC2CCC3(CC2)OOC2(CCCCC2)OO3)cc1` (stereo not drawn): the growth was 2.93% (active) in test [1]; -71.1% (active) in [2]; -58.1% (active) in test [3]; -74.2% (active) in [4]; -91.5% (active) in [5]; -94.3% (active) in [6]. For the same compound, the growth in test [7] was -91% (active); in [8], -62.7% (active); in test [9] it was -42.7% (active).
Regarding `COC(=O)[C@@]1(C)CC[C@]2(C)CC[C@]3(C)C4=CC=C5C(=CC(=O)C(O)=C5C)[C@]4(C)CC[C@@]3(C)[C@@H]2C1`, the growth in test [1] is -87.6% (active); in test [2], -77.8% (active); in test [3], -88.2% (active); in test [4], -99.4% (active); in test [5], -95.7% (active); in [7] it was -97.9% (active). The results for the growth in test [8] and in test [9] were -53.1% (active) and -41.2% (active), respectively.
Regarding `NC(N)=N/N=C\c1c[nH]c2ccc(Br)cc12`, the growth is 99.9% in test [1]; 93.8% in test [2]; 68.5% in test [3]; 86.1% in test [4]; 116% in test [5]; 101% in test [6]. The growth is 89.7% in test [7], 93.5% in test [8] and 78.6% in test [9].
Take `CC(=O)ONc1ccc([N+](=O)[O-])c(C(F)(F)F)c1`: the growth is 102% in [1]; 87.6% in [2]; 107% in [3]; 77.2% in test [4]; 112% in test [5]; 103% in test [7]. The growth in test [8] was 90%; in test [9], 97.7%.
Regarding `CN1C(=O)C(=Cc2cn(Cc3ccccc3)c3ccccc23)C(=O)N(C)C1=O`, the growth in test [1] is 81.5%; in test [2], 82.1%; in test [3], 103%; in test [4], 54.3%; in test [5], 4.63% (active); in test [6] it was 60.4%. Also, the growth in [7] is -83.1% (active); in test [8] it was 64.4%; in [9], 92%.
Take `C=COC(=O)CCN1CC1`: the growth in [1] is 115%; in [2], 103%; in test [3], 102%; in test [4] it was 90.6%; in test [5], 110%; in [7] it was 77.4%. Also, the figures for the growth in test [8] and in [9] were 92.3% and 105%, respectively.
As to `COc1ccc(N(CC(=O)NCCC[Te]c2ccccc2)C(=O)CCSC2=C(C)C(=O)c3ccccc3C2=O)cc1`, the growth in [1] was -49.6% (active); in test [2], -2.22% (active); in test [3], -8.2% (active); in [4], -29.3% (active); in test [5], 8.99% (active); in [6] it was -25.5% (active). Besides, the growth in test [7] was -32.2% (active).
With `COc1cc(/C=N/C2=C(C#N)C(c3ccco3)c3c(c4cc(C)ccc4oc3=O)O2)cc(OC)c1OC` (stereo not drawn), the growth in test [1] was 94.1%; in [2], 95.1%; in [3], 99.5%; in [4] it was 67.9%; in test [5] it was 109%; in test [6], 85.8%. Also, the growth was 86.6% in test [7], 96.1% in [8] and 96.5% in test [9].
`COC(=O)[C@@H](C)C[C@H](Cc1ccccc1)NC(=O)c1csc([C@@H](C[C@H](C(C)C)N(C)C(=O)C2(NC(=O)[C@H]3CCCCN3C)CC2)OC(C)=O)n1`: the growth is 34.1% in test [1]; 29.1% in [2]; 31.3% in test [3]; 48% in test [4]; 32.4% in [10]; 59.8% in test [6]. The growth in test [7] was -5.45% (active); in test [8], -46.1% (active); in test [9] it was 3.37% (active).

The record behind these values is PubChem BioAssay (NCI).
